Laboratory results from PubChem BioAssay.
Active and inactive are the calls of the source.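 The calls were made as follows, unless noted: active = visually confirmed hit in the image check and inhibition above 20%; inconclusive = visually confirmed hit but inhibition not above 20%; inactive = no visual hit in the image check.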

How the values were obtained:
[1] = inhibitors of TNFa-induced NFkB p65 translocation, primary screen, imaging, HUVEC, MLSMR starter and 10KST1 sets (AID 438;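 active = inhibition above 20% together with a positive visual image hit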;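 also: compound added about 3h40 before a 20 min TNFalpha stimulation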;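 as to inhibition: signal is the nuclear over cytoplasmic p65 intensity ratio per well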); settings: HUVEC TNFa-induced p65 nuclear translocation; cell count: measured here: nuclei count (cytotoxicity indicator), at 2.08 µM; inhibition: at 2 µM, stronger effect = higher value, 0% TNFa-plus-vehicle, 100% no-TNFa wells
[2] = inhibitors of mutant huntingtin aggregation, primary screen, imaging, exon1htt(103Q)mCFP cells, high-content imaging (AID 483;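 active = visual image review flags a hit and inhibition of aggregation exceeds 20%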;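 also: compound exposure lasted 3 days before fixation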;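 as to nuclei count: percent of the per-plate median nuclei count of sample wells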); settings: exon1htt(103Q)mCFP cell line, aggregate imaging, at 2 µM; inhibition of aggregation: stronger effect = higher value; nuclei count: measured here: cell count, toxicity
[3] = inhibitors of E-selectin induction by TNFa, primary screen, imaging, HUVEC, immunofluorescence, MLSMR starter and 10KST1 sets (AID 487); settings: HUVEC TNFalpha-induced E-selectin immunofluorescence imaging, at 2 µM; inhibition: stronger effect = higher value; nuclei count: measured here: cell number, toxicity;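 as to inhibition: signal is fraction of cell area covered by stained E-selectin grains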;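 as to nuclei count: 100% = median nuclei count of all wells on the same plate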
[4] = molecular target: Voltage-gated potassium channel subunit beta-2 (Rattus norvegicus) (UniProt P62483); test: KvBeta enzyme negative modulators, primary screen, biochemical, NADPH fluorescence (AID 622;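 active = fluorescence slope higher than the sample average by over 3 SD, cut at about -0.22 in these data, passing the limit was not always enough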;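 also: slope of raw intensity against log time taken from 70 to 1610 s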); settings: recombinant KvBeta, 4-cyanobenzaldehyde reduction, at 10 µM, stronger effect = higher value
Voltage-gated potassium channel subunit beta-2 (Rattus norvegicus), sequence (P62483 whole entry, looked up): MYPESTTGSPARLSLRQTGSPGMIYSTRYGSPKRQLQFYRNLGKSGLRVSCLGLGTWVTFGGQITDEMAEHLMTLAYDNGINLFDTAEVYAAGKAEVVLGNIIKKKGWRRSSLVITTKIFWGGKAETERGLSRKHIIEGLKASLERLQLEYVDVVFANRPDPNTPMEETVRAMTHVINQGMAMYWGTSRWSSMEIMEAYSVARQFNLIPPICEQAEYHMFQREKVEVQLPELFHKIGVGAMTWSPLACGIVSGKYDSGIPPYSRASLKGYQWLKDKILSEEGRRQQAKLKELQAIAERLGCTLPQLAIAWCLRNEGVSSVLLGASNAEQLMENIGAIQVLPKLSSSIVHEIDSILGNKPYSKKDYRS

[5] = molecular target: Voltage-gated potassium channel subunit beta-2 (Rattus norvegicus) (UniProt P62483); test: KvBeta positive modulators, primary screen, biochemical, NADPH fluorescence (AID 623;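 active = NADPH fluorescence slope more negative than the mean of all samples by about 3 SD, 99.7% confidence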;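 also: fluorescence intensity change per second fitted from 20 to 320 s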); settings: Recombinant KvBeta, NADPH fluorescence decrease slope, 10 min; at 10 µM; stronger effect = lower value
[6] = molecular target: Alpha-2C adrenergic receptor (Homo sapiens) (UniProt P18825); test: modulators of alpha2C/GIRK thallium flux, primary screen, cell-based, HEK293 alpha2C/GIRK1/2 (AID 624;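 active = fluorescence slope after compound addition differing from the mean of all screened samples at 99.7% confidence, in either direction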;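 also: slope of fluorescence ratio to pre-addition baseline per second over 15 to 24 s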); settings: thallium flux BTC fluorescence, at 10 µM, actives lie on both sides
Alpha-2C adrenergic receptor (Homo sapiens), sequence (P18825 whole entry, looked up): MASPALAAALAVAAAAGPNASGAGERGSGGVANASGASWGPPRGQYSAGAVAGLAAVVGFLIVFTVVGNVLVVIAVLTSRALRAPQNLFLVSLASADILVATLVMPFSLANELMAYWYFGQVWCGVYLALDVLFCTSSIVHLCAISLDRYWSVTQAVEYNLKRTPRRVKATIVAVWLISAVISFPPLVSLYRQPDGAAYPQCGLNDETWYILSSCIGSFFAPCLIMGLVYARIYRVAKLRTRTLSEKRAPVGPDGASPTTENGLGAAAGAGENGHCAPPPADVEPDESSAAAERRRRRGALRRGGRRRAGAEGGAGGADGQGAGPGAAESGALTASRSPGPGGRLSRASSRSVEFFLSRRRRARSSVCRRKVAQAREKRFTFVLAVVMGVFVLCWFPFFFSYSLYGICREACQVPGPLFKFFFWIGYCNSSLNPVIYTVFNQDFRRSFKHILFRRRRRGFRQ

[7] = inhibitors of Sendai virus-induced IRF3 signaling, primary screen, TLR/RLR signaling modifier project, cell-based, Sendai virus stimulus, luciferase, 10K MLSCN set (AID 602276;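 active = inhibition at or above 50% at 10 µM; inactive = inhibition below 50%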;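 also: firefly luciferase from ISG56 promoter only with Renilla not read in this screen; 0% = Sendai virus plus DMSO and 100% = medium plus DMSO without virus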); settings: HEK293 RL24 IRF3 luciferase reporter, at 10 µM, stronger effect = higher value
[8] = inhibitors of poly I:C-induced TLR3 signaling, primary screen, cell-based, poly I:C stimulus, luciferase, 10K MLSCN set (AID 602277;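 active = inhibition of the reporter signal at or above 50%; inactive = inhibition below 50%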); settings: HEK293-TLR3 RL24 IRF3 luciferase reporter, at 10 µM, stronger effect = higher value

Structure (SMILES) | cell count [1] | inhibition [1] | inhibition of aggregation [2] | nuclei count [2] | inhibition [3] | nuclei count [3] | fluorescence slope [4] | NADPH fluorescence slope [5] | slope [6] | inhibition [7] | inhibition [8]
O=C1CC(c2ccccc2)n2nc(NC(=O)c3ccccn3)nc2N1 (centres undefined) | 565 | 3.3% (inactive) | -11.8% (inactive) | 108% | 16.2% (inactive) | 106% | -0.605 (inactive) | -3.9e-05 (inactive) | 0.00587 (inactive) | 9.98% (inactive) | 27.1% (inactive)
COc1ccc(CCn2c(C)cc(C(=O)CSc3nnnn3C)c2C)cc1 | 441 | -1.5% (inactive) | -14.4% (inactive) | 131% | -45.2% (inactive) | 110% | -0.412 (inactive) | 4.6e-05 (inactive) | 0.00361 (inactive) | 0.703% (inactive) | -19.8% (inactive)
COc1ccc(CC(=O)NCc2nnc(SCC(=O)Nc3nccs3)n2-c2ccccc2)cc1 | 640 | 5.8% (inactive) | 17.6% (inactive) | 98.3% | -36.8% (inactive) | 122% | -0.558 (inactive) | -2.9e-05 (inactive) | 0.00708 (inactive) | 12% (inactive) | 33.9% (inactive)
Cc1cccc(CN2CCC(CNC(=O)C3CCCN(S(=O)(=O)c4cnc[nH]4)C3)CC2)c1 (centres undefined) | 706 | -12.2% (inactive) | 10.2% (inactive) | 106% | -61.1% (inactive) | 125% | -0.518 (inactive) | -3.2e-05 (inactive) | 0.0058 (inactive) | 18.8% (inactive) | 27.2% (inactive)
COc1ccc(S(=O)(=O)N2CCCC2C(=O)Nc2ccc(C)cc2)cc1 (centres undefined) | 469 | 42.3% (active) | -25% (inactive) | 130% | -11.9% (inactive) | 73.3% | -0.498 (inactive) | -5.1e-05 (inactive) | 0.00758 (inactive) | 12.2% (inactive) | 7.96% (inactive)
Cc1ccc(NC(=O)CN(C)S(=O)(=O)c2cccc3nsnc23)cc1Cl | 711 | -16.4% (inactive) | 7.2% (inactive) | 105% | -20.4% (inactive) | 115% | -0.333 (inactive) | -4.1e-05 (inactive) | 0.00467 (inactive) | -17.3% (inactive) | 100% (active)
COCCn1c(SCC(=O)N2CCc3ccccc32)nc2c(c1=O)SC(C)C2 (centres undefined) | 499 | -4.4% (inactive) | 13% (inactive) | 87.2% | -0.4% (inactive) | 109% | -0.45 (inactive) | -1.4e-05 (inactive) | 0.00569 (inactive) | 1.65% (inactive) | 22.3% (inactive)
O=C(c1ccc(Br)o1)N1CCN(c2ccc3nnc(-c4ccccc4)n3n2)CC1 | 634 | -0.5% (inactive) | 3% (inactive) | 80.7% | -91.9% (inactive) | 120% | -0.602 (inactive) | -3.4e-05 (inactive) | 0.00664 (inactive) | -4.83% (inactive) | -337% (inactive)
Cc1ccc(O)c(C(CC(=O)N2CCCC2)c2ccccc2)c1 (centres undefined) | 478 | 1.6% (inactive) | 4.1% (inactive) | 103% | -33% (inactive) | 114% | -0.35 (inactive) | -4.7e-05 (inactive) | 0.00552 (inactive) | 3.98% (inactive) | 16.5% (inactive)
c1ccc(-c2ccccc2OCCn2cncn2)cc1 | 780 | -12.5% (inactive) | 22.9% (inactive) | 112% | -63.6% (inactive) | 111% | -0.485 (inactive) | -3e-05 (inactive) | 0.00513 (inactive) | 2.95% (inactive) | 26% (inactive)
CC(=O)Nc1cccc(Oc2nc(C)cc(C)c2C#N)c1 | 950 | 4% (inactive) | 0.6% (inactive) | 111% | -87% (inactive) | 124% | -0.553 (inactive) | -1.7e-05 (inactive) | 0.00763 (inactive) | 2.68% (inactive) | 22.3% (inactive)
COC(=O)c1cc(OC)c(OC)cc1NC(=O)c1ccc(Br)o1 | 296 | -7.2% (inactive) | -7.5% (inactive) | 95.4% | -91.3% (inactive) | 103% | -0.312 (inactive) | -4.6e-05 (inactive) | 0.00764 (inactive) | 2.63% (inactive) | -5.12% (inactive)
COc1ccc2cc(C#N)c(SCC(=O)N3CCCC3)nc2c1 | 514 | -2.1% (inactive) | -17.8% (inactive) | 116% | -68.2% (inactive) | 150% | -0.57 (inactive) | -2.5e-05 (inactive) | 0.00554 (inactive) | -0.637% (inactive) | -5.53% (inactive)
O=C(CSc1nc(-c2ccccc2)cs1)NCc1ccco1 | 200 | -1.3% (inactive) | 0.4% (inactive) | 54.4% | -32.4% (inactive) | 106% | -0.511 (inactive) | -3.4e-05 (inactive) | 0.00584 (inactive) | -27.5% (inactive) | -55.9% (inactive)
COc1ccc(NC(=O)CN2CCN(S(=O)(=O)c3ccc(Cl)cc3)CC2)cc1 | 333 | 1.1% (inactive) | 17.3% (inactive) | 123% | 5% (inactive) | 116% | -0.411 (inactive) | -2.8e-05 (inactive) | 0.00382 (inactive) | 11.8% (inactive) | 17.3% (inactive)
Nc1nc(-c2ccc(Cl)cc2)nn1C(=O)c1cccnc1 | 293 | 4.2% (inactive) | -4.2% (inactive) | 96.8% | 40.8% (inactive) | 105% | -0.397 (inactive) | 6.7e-06 (inactive) | 0.00507 (inactive) | -0.966% (inactive) | -2.82% (inactive)
CC(=O)C1=C(C)NC(=O)NC1c1cccc(O)c1 (centres undefined) | 454 | 7.3% (inactive) | 0% (inactive) | 111% | -36.2% (inactive) | 110% | -0.399 (inactive) | -5e-05 (inactive) | 0.00509 (inactive) | 14.2% (inactive) | 16% (inactive)
CCOC(=O)c1c(C)n(OCc2ccccc2)c2ccc3c(no[n+]3[O-])c12 | 437 | 4% (inactive) | 2.1% (inactive) | 104% | 8.8% (inactive) | 111% | -0.484 (inactive) | -1e-05 (inactive) | 0.00638 (inactive) | 2.55% (inactive) | 13.2% (inactive)
CN1CCCC(OC(=O)c2ccc3c(c2)OCCO3)C1 (centres undefined) | 214 | -1.4% (inactive) | 23.1% (inactive) | 102% | -1% (inactive) | 70.3% | -0.418 (inactive) | -6.9e-05 (inactive) | 0.00576 (inactive) | -0.0614% (inactive) | -12.6% (inactive)
